A short description of assay [1]: Quantitative High-Throughput drug screen in 47 multiple myeloma cell lines against the NCATS MIPE library collection: Delta47_JCRB cell viability assay (AID 1918925; note: nearly all actives have a fitted effect of over 45% in size). In short, it runs like this: (§1)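 CellTiter-Glo luminescence (ATP) after 48 h compound exposure, 37C/5% CO2; 500 cells/well; MIPE 4.0 approved/investigational drugs pinned in; DMSO = 100%, media only = 0% viability.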

A short description of assay [2]: Quantitative High-Throughput drug screen in 47 multiple myeloma cell lines against the NCATS MIPE library collection: EJM_DSMZ cell viability assay (AID 1918926; note: nearly all actives have a fitted effect of over 30% in size). The method in brief: as §1
Assay [3] in a line: Quantitative High-Throughput drug screen in 47 multiple myeloma cell lines against the NCATS MIPE library collection: AMO1_DSMZ cell viability assay (AID 1918927; note: nearly all actives have a fitted effect of over 30% in size). The method in brief: as §1
A short description of assay [4]: Quantitative High-Throughput drug screen in 47 multiple myeloma cell lines against the NCATS MIPE library collection: ARP1_JJKsccF8 cell viability assay (AID 1918928; note: nearly all actives have a fitted effect of over 40% in size). The method in brief: (§2)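 Each line was plated at 500 cells/well and treated 48 h with library drugs. Viability came from CellTiter-Glo luminescence relative to DMSO and cell-free medium controls.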
The nature of assay [5]: Quantitative High-Throughput drug screen in 47 multiple myeloma cell lines against the NCATS MIPE library collection: ARD_JJKsccE7 cell viability assay (AID 1918929). The method in brief:
as §1

Assay [6] is described as follows: Quantitative High-Throughput drug screen in 47 multiple myeloma cell lines against the NCATS MIPE library collection: Karpas620_DSMZ cell viability assay (AID 1918959). Note: nearly all actives have a fitted effect of over 30% in size. The method in brief: (§3)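 Relative luminescence from CellTiter-Glo served as the viability signal, referenced to DMSO-treated (100%) and cell-free medium (0%) controls. Treatment lasted 48 hours at 37C with 500 cells per well.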

Assay [7] can be described thus: Quantitative High-Throughput drug screen in 47 multiple myeloma cell lines against the NCATS MIPE library collection: KMM1_JCRB cell viability assay (AID 1918960). Note: nearly all actives have a fitted effect of over 30% in size. The method in brief: as §2
A short description of assay [8]: Quantitative High-Throughput drug screen in 47 multiple myeloma cell lines against the NCATS MIPE library collection: Karpas417_ECACC cell viability assay (AID 1918961). The settings on record: Karpas417 myeloma viability, CellTiter-Glo ATP luminescence, 48 h; viability (% of DMSO): at 45.8 µM (top of the series). The method in brief:
as §3

Assay [9] is described as follows: Quantitative High-Throughput drug screen in 47 multiple myeloma cell lines against the NCATS MIPE library collection: JIM3_ECACC cell viability assay (AID 1918963; note: nearly all actives have a fitted effect of over 35% in size). In short, it runs like this: as §3
Assay [10] in a line: Quantitative High-Throughput drug screen in 47 multiple myeloma cell lines against the NCATS MIPE library collection: JIM1_ECACC cell viability assay (AID 1918964). In short, it runs like this:
as §1

The nature of assay [11]: Quantitative High-Throughput drug screen in 47 multiple myeloma cell lines against the NCATS MIPE library collection: INA6_PLB cell viability assay (AID 1918965; note: nearly all actives have a fitted effect of over 55% in size). The method in brief: as §3
A short description of assay [12]: Quantitative High-Throughput drug screen in 47 multiple myeloma cell lines against the NCATS MIPE library collection: Karpas25_ECACC cell viability assay (AID 1918968; note: nearly all actives have a fitted effect of over 35% in size). The method in brief:
as §1

A short description of assay [13]: Quantitative High-Throughput drug screen in 47 multiple myeloma cell lines against the NCATS MIPE library collection: KMS12BM_JCRB cell viability assay (AID 1918971). Note: nearly all actives have a fitted effect of over 35% in size. In short, it runs like this:
as §3

A short description of assay [14]: Quantitative High-Throughput drug screen in 47 multiple myeloma cell lines against the NCATS MIPE library collection: KMS12PE_JCRB cell viability assay (AID 1918972). Note: nearly all actives have a fitted effect of over 30% in size. In short, it runs like this:
as §3

Assay [15] is described as follows: Quantitative High-Throughput drug screen in 47 multiple myeloma cell lines against the NCATS MIPE library collection: KHM11_PLB cell viability assay (AID 1918962). Note: nearly all actives have a fitted effect of over 35% in size. In short, it runs like this:
as §3

A short description of assay [16]: Quantitative High-Throughput drug screen in 47 multiple myeloma cell lines against the NCATS MIPE library collection: JJN3_DSMZ cell viability assay (AID 1918966; note: nearly all actives have a fitted effect of over 50% in size). In short, it runs like this: as §1
The nature of assay [17]: Quantitative High-Throughput drug screen in 47 multiple myeloma cell lines against the NCATS MIPE library collection: H1112_PLB cell viability assay (AID 1918967; note: nearly all actives have a fitted effect of over 30% in size). In short, it runs like this:
as §1

Assay [18] is described as follows: Quantitative High-Throughput drug screen in 47 multiple myeloma cell lines against the NCATS MIPE library collection: KMS20_JCRB cell viability assay (AID 1918973). Note: nearly all actives have a fitted effect of over 45% in size. In short, it runs like this:
as §1

Assay [19] in a line: Quantitative High-Throughput drug screen in 47 multiple myeloma cell lines against the NCATS MIPE library collection: KMS27_JCRB cell viability assay (AID 1918970). Note: nearly all actives have a fitted effect of over 30% in size. In short, it runs like this: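 CellTiter-Glo luminescence after 48 h drug exposure at 37 °C; 500 cells/well, 1536-well format, pin-tool compound addition; DMSO = 100%, media-only = 0% viability.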
Assay [20] in a line: Quantitative High-Throughput drug screen in 47 multiple myeloma cell lines against the NCATS MIPE library collection: KMS21BM_JCRB cell viability assay (AID 1918974). The settings on record: ATP luminescence, 48 h; viability: at 45.8 µM (top of the series) unless noted. In short, it runs like this: as §1

The text below walks through data of PubChem BioAssay (NCATS).

Results filed as inconclusive are left out. Activity calls are given as the source filed them. Calls come from the whole dose curve; as a rule, active = well fitted curve in the direction sought with a large enough effect; inconclusive = small, poorly fitted or top-dose-only effect, or another doubt; inactive = no such curve, though single readings can be large; an effect the other way counts as inactive or inconclusive.
Potency is the fitted concentration of half-maximal effect.

As to `CC(=O)OCCN1C(=O)c2c(C)nc3ccc(S(=O)(=O)N4CCOCC4)cc3c2C1=O`, the Potency entry in assay [1], in assay [2], in assay [3], in assay [4], in assay [5] and in [6] was “inactive” in each case. The Potency entry in assay [7], in assay [9], in assay [10], in [11], in assay [12] and in [13] was “inactive” in each case. Moreover, the Potency result in assay [14] was “inactive”. For the same compound, in assay [8], the viability (% of DMSO) is 109% (active).
Consider `C1=CCOCc2cc(ccc2OCCN2CCCC2)Nc2nccc(n2)-c2cccc(c2)OCC1`, for which the Potency in [1] was 2.35 µM (active); in assay [2], 2.64 µM (active); in assay [3], 3.32 µM (active); in assay [4], 1.66 µM (active); in [5], 1.87 µM (active); in assay [6] it was 2.09 µM (active). For the same compound, the Potency was 1.87 µM (active) in assay [7]; 1.66 µM (active) in assay [8]; 1.66 µM (active) in assay [15]; 2.64 µM (active) in assay [9]; 0.743 µM (active) in assay [10]; 1.48 µM (active) in assay [11]. Moreover, the Potency is 4.18 µM (active) in assay [16]; 5.26 µM (active) in assay [17]; 1.66 µM (active) in [12]; 7.43 µM (active) in assay [13]; 2.64 µM (active) in assay [14]; 2.35 µM (active) in assay [18].
Turning to `Cc1[nH]nc2ccc(-c3cncc(OC[C@@H](N)Cc4ccccc4)c3)cc12`, the Potency in assay [1] is 0.526 µM (active); in [2] it was 1.87 µM (active); in [3], 0.935 µM (active); in assay [4] it was 4.69 µM (active); in assay [5], 2.09 µM (active); in assay [6], 2.09 µM (active). For the same compound, the Potency in [7] is 1.32 µM (active); in [15] it was 0.235 µM (active); in assay [9], 2.09 µM (active); in [10], 1.87 µM (active); in assay [11], 0.935 µM (active); in assay [16], 1.18 µM (active). Moreover, the Potency in assay [17] is 1.87 µM (active); in assay [12], 2.96 µM (active); in assay [19], 2.09 µM (active); in assay [13] it was 4.18 µM (active); in [14], 0.833 µM (active); in assay [18], 1.18 µM (active). The Potency in assay [20] is 0.935 µM (active).
Consider `O=C(CCCCCCNC(=O)c1cnc(N(c2ccccc2)c2ccccc2)nc1)NO`, for which the Potency in assay [1] was 3.32 µM (active); in assay [2], 13.2 µM (active); in assay [3] it was 4.69 µM (active); in assay [4], 2.96 µM (active); in assay [5], 4.69 µM (active); in assay [6], 5.9 µM (active). Further, the Potency in assay [7] was 4.18 µM (active); in assay [8], 0.59 µM (active); in assay [15], 10.5 µM (active); in assay [9], 16.6 µM (active); in [10] it was 4.69 µM (active); in [11], 2.64 µM (active). Also, the Potency in assay [17] is 13.2 µM (active); in assay [12], 4.18 µM (active); in [19] it was 5.26 µM (active); in assay [13], 2.96 µM (active); in [14], 5.9 µM (active); in [18], 8.33 µM (active).
Consider `Nc1ncnc2c1c(-c1cccc(OCc3ccccc3)c1)cn2C1CC(CN2CCCC2)C1` (stereo not drawn), for which the Potency in [1] is 0.059 µM (active); in assay [2] it was 23.5 µM (active); in [3], 16.6 µM (active); in assay [4], 16.6 µM (active); in [5], 1.18 µM (active); in assay [6], 5.9 µM (active). Moreover, the Potency in assay [7] was 4.18 µM (active); in [15], 5.26 µM (active); in [9], 0.0833 µM (active); in assay [10], 0.296 µM (active); in [11], 6.62 µM (active); in assay [16], 5.9 µM (active). The Potency in assay [17] is 16.6 µM (active); in assay [12] it was 0.148 µM (active); in assay [13] it was 23.5 µM (active); in [14], 9.35 µM (active); in [18], 0.132 µM (active).
Turning to `CC1(C)CCC(c2ccc(Cl)cc2)=C(CN2CCN(c3ccc(C(=O)NS(=O)(=O)c4ccc(N[C@H](CCN5CCOCC5)CSc5ccccc5)c(S(=O)(=O)C(F)(F)F)c4)cc3)CC2)C1`, the Potency in assay [1] was 7.43 µM (active); in [2], 8.33 µM (active); in assay [3], 3.72 µM (active); in assay [4] it was 13.2 µM (active); in [5], 2.64 µM (active); in assay [6], 0.0187 µM (active). The Potency in assay [7] is 1.87 µM (active); in assay [15], 6.62 µM (active); in assay [11] it was 5.9 µM (active); in assay [16], 9.35 µM (active); in assay [17] it was 0.0833 µM (active); in assay [12] it was 0.833 µM (active). Moreover, the Potency in [19] was 0.0148 µM (active); in assay [13] it was 0.332 µM (active); in assay [14] it was 0.0105 µM (active).
For `O=C(c1cncc(Br)c1)N1CCC(N2CCCC2)CC1`, the Potency entry in assay [1], in assay [2], in assay [3], in [5], in [6] and in [7] was “inactive” each time. The Potency result in assay [9], in [17], in assay [14] and in assay [18] was “inactive” each time. In addition, the Potency in assay [4] was 16.6 µM (active).
As to `C=CC(=O)Nc1cccc(Oc2nc(Nc3ccc(N4CCN(C)CC4)cc3)ncc2Cl)c1`, the Potency in [1] is 1.87 µM (active); in assay [2] it was 23.5 µM (active); in assay [3] it was 5.26 µM (active); in assay [4], 13.2 µM (active); in assay [5], 16.6 µM (active); in [6] it was 5.26 µM (active). The Potency in assay [7] is 9.35 µM (active); in assay [15], 16.6 µM (active); in assay [11], 2.96 µM (active); in [16], 18.7 µM (active); in assay [12], 3.72 µM (active); in assay [14], 1.87 µM (active).
`C=C1C(=CC=C2CCC[C@]3(C)[C@@H]([C@H](C)C=C[C@H](C)C(C)C)CC[C@@H]23)C[C@@H](O)C[C@@H]1O`: the Potency in [1] is 8.33 µM (active); in assay [2], 0.59 µM (active); in assay [3] it was 0.235 µM (active); in [4] it was 1.66 µM (active); in [5], 0.332 µM (active); in assay [6], 1.48 µM (active). Further, the Potency is 0.469 µM (active) in [7]; 0.118 µM (active) in assay [8]; 9.35 µM (active) in assay [15]; 1.48 µM (active) in [11]; 0.833 µM (active) in assay [16]; 2.35 µM (active) in assay [17]. Moreover, the Potency is 0.118 µM (active) in assay [19], 1.87 µM (active) in [13], 0.662 µM (active) in [14] and 0.0526 µM (active) in assay [20].
For `CC(=O)c1c(C)c2cnc(Nc3ccc(N4CCNCC4)cn3)nc2n(C2CCCC2)c1=O`, the Potency in [1] was 23.5 µM (active); in assay [2], 18.7 µM (active); in [3], 16.6 µM (active); in assay [4], 14.8 µM (active); in assay [5] it was 14.8 µM (active); in assay [6] it was 26.4 µM (active). Also, the Potency in assay [7] is 20.9 µM (active); in assay [8], 16.6 µM (active); in assay [15], 23.5 µM (active); in assay [9] it was 18.7 µM (active); in [11], 18.7 µM (active); in [16], 23.5 µM (active). Besides, the Potency in assay [17] was 23.5 µM (active); in assay [12] it was 11.8 µM (active); in assay [19] it was 26.4 µM (active); in assay [13], 0.833 µM (active); in assay [14], 23.5 µM (active); in assay [20], 14.8 µM (active).
